From the supplement of paper PMC4709259
Counter-ions that a name gives are not always drawn. ± gives the standard deviation.

tested on: Jurkat; experiment: cell count relative to DMSO control (fraction of control); higher = more cells (less growth inhibition); settings: 48 h

SMILES	cell count
Cc1cc2c(s1)Nc1ccccc1N=C2N1CCN(C)CC1 [Olanzapine] (concentration: 25 µM)	0.914 ± 0.1
CCOC(=O)[C@H](CCc1ccccc1)N[C@@H](C)C(=O)N1Cc2ccccc2C[C@H]1C(=O)O [Quinapril·HCl] (concentration: 25 µM)	1.01 ± 0.11
O=C(O)C1(C(=O)O)CCC1.[NH2-].[NH2-].[Pt+2] [Carboplatin] (concentration: 25 µM)	0.51 ± 0.029
CC[C@H](C)[C@H](N)C1=N[C@H](C(=O)N[C@@H](CC(C)C)C(=O)N[C@H](CCC(=O)O)C(=O)N[C@H](C(=O)N[C@H]2CCCCNC(=O)[C@H](CC(N)=O)NC(=O)[C@@H](CC(=O)O)NC(=O)[C@H](Cc3cnc[nH]3)NC(=O)[C@@H](Cc3ccccc3)NC(=O)[C@H]([C@@H](C)CC)NC(=O)[C@@H](CCCN)NC2=O)[C@@H](C)CC)CS1 [Bacitracin] (concentration: 25 µM)	0.476 ± 0.09
CCOC(=O)[C@H](CCc1ccccc1)N[C@@H](C)C(=O)N1CCC[C@H]1C(=O)O [Enalapril] (concentration: 25 µM)	0.733 ± 0.042
CC(=O)OCC(=O)[C@@]12OC3(CCCC3)O[C@@H]1C[C@H]1[C@@H]3CCC4=CC(=O)C=C[C@]4(C)[C@@]3(F)[C@@H](O)C[C@@]12C [Amcinonide] (concentration: 25 µM)	0.823 ± 0.039
CC(CCc1ccccc1)NCC(O)c1ccc(O)c(C(N)=O)c1 (stereo not given) [Labetalol·HCl] (concentration: 25 µM)	0.821 ± 0.1
Cc1ccccc1C(=O)Nc1ccc(C(=O)N2CCCC(O)c3cc(Cl)ccc32)c(C)c1 (stereo not given) [Tolvaptan] (concentration: 25 µM)	0.95 ± 0.028
COC(=O)C1=C(C)NC(C)=C(C(=O)OC)C1c1ccccc1[N+](=O)[O-] [Nifedipine] (concentration: 2.5 µM)	0.92 ± 0.1
Cc1cccc(C)c1NC(=O)C1CCCCN1C (stereo not given) [Mepivacaine·HCl] (concentration: 25 µM)	1.31 ± 0.14
OC[C@H]1O[C@@H](O[C@@H]2[C@@H](CO)OC(O)(CO)[C@H]2O)[C@H](O)[C@@H](O)[C@H]1O (mixture of isomers) [Lactulose] (concentration: 25 µM)	0.56 ± 0.15
C[C@H]1[C@H](NC(=O)/C(=N\OC(C)(C)C(=O)O)c2csc(N)n2)C(=O)N1S(=O)(=O)O [Aztreonam] (concentration: 25 µM)	0.64 ± 0.086
Cc1onc(-c2ccccc2)c1C(=O)N[C@@H]1C(=O)N2[C@@H]1SC(C)(C)[C@@H]2C(=O)O [Oxacillin·Na] (concentration: 25 µM)	0.975 ± 0.1
CC12CC3CC(C)(C1)CC(N)(C3)C2 [Memantine·HCl] (concentration: 25 µM)	0.797 ± 0.017
CN(CCOc1ccc(NS(C)(=O)=O)cc1)CCc1ccc(NS(C)(=O)=O)cc1 [Dofetilide] (concentration: 25 µM)	0.872 ± 0.084
C=CC[C@@H]1/C=C(\C)C[C@H](C)C[C@H](OC)[C@H]2O[C@@](O)(C(=O)C(=O)N3CCCC[C@H]3C(=O)O[C@H](/C(C)=C/[C@@H]3CC[C@@H](O)[C@H](OC)C3)[C@H](C)[C@@H](O)CC1=O)[C@H](C)C[C@@H]2OC [Tacrolimus (Fk506)] (concentration: 25 µM)	0.408 ± 0.045
N=c1nc(N2CCCCC2)cc(N)n1O [Minoxidil] (concentration: 25 µM)	0.703 ± 0.083
CC(C)NCC(O)c1ccc(O)c(O)c1 (racemic) [(±) Isoproterenol·HCl] (concentration: 25 µM)	0.659 ± 0.0053
CCC1(c2ccccc2)C(=O)NCNC1=O [Primidone] (concentration: 25 µM)	0.618 ± 0.18
CC(=O)Oc1cc2c(s1)CCN(C(C(=O)C1CC1)c1ccccc1F)C2 (stereo not given) [Prasugrel] (concentration: 25 µM)	0.831 ± 0.14

SMILES	cell count
Oc1ccc(C2CNCCc3c2cc(O)c(O)c3Cl)cc1 (stereo not given) [Fenoldopam Mesylate] (concentration: 25 µM)	0.272 ± 0.13
CS(=O)(=O)CCNCc1ccc(-c2ccc3ncnc(Nc4ccc(OCc5cccc(F)c5)c(Cl)c4)c3c2)o1 [Lapatinib Ditosylate] (concentration: 25 µM)	0.911 ± 0.14
CC1=C(C(=O)O)N2C(=O)[C@@H](NC(=O)[C@H](N)c3ccccc3)[C@H]2SC1 [Cephalexin Monohydrate] (concentration: 25 µM)	0.931 ± 0.068
COc1c(C)c2c(c(O)c1C/C=C(\C)CCC(=O)O)C(=O)OC2 [Mycophenolic Acid] (concentration: 2.5 µM)	0.225 ± 0.05
CO[C@@]1(NC(=O)C2SC(=C(C(N)=O)C(=O)O)S2)C(=O)N2C(C(=O)O)=C(CSc3nnnn3C)CS[C@@H]21 (stereo not given in full) [Cefotetan Disodium] (concentration: 25 µM)	0.831 ± 0.075
Nc1nc(O)c2ncn(CCC(CO)CO)c2n1 [Penciclovir] (concentration: 25 µM)	0.993 ± 0.053
CN1CCc2cccc3c2[C@H]1Cc1ccc(O)c(O)c1-3 [Apomorphine·HCl Hemihydrate] (concentration: 2.5 µM)	0.444 ± 0.071
C=C[C@H]1CN2CC[C@H]1C[C@@H]2[C@@H](O)c1ccnc2ccc(OC)cc12 [Quinidine·HCl·H2O] (concentration: 25 µM)	0.665 ± 0.11
CCCCC(C)(O)C/C=C/[C@H]1[C@H](O)CC(=O)[C@@H]1CCCCCCC(=O)OC (mixture of isomers) [Misoprostol] (concentration: 25 µM)	0.702 ± 0.08
COc1cc([C@@H]2c3cc4c(cc3[C@@H](O[C@@H]3O[C@@H]5CO[C@@H](C)O[C@H]5[C@H](O)[C@H]3O)[C@H]3COC(=O)[C@H]23)OCO4)cc(OC)c1O [Etoposide] (concentration: 250 nM)	0.243 ± 0.051
N=C(NCCCCCCNC(=N)NC(=N)Nc1ccc(Cl)cc1)NC(=N)Nc1ccc(Cl)cc1 [Chlorhexidine Dihydrochloride] (concentration: 2.5 µM)	0.763 ± 0.045
N=C(N)NCCCC[C@@H]1NC(=O)CCSSC[C@@H](C(N)=O)NC(=O)[C@@H]2CCCN2C(=O)[C@H](Cc2c[nH]c3ccccc23)NC(=O)[C@H](CC(=O)O)NC(=O)CNC1=O [Eptifibatide] (concentration: 25 µM)	0.933 ± 0.11
O=C(c1ccccc1)c1ccc2n1CCC2C(=O)O (stereo not given) [Ketorolac Tromethamine] (concentration: 25 µM)	0.934 ± 0.038
Cc1nc(-c2ccc(OCC(C)C)c(C#N)c2)sc1C(=O)O [Febuxostat] (concentration: 25 µM)	0.592 ± 0.028
Cc1ccccc1N1C(=O)c2cc(S(N)(=O)=O)c(Cl)cc2NC1C (stereo not given) [Metolazone] (concentration: 25 µM)	0.918 ± 0.095
CO[C@@]1(NC(=O)Cc2cccs2)C(=O)N2C(C(=O)O)=C(COC(N)=O)CS[C@@H]21 [Cefoxitin·Na] (concentration: 25 µM)	0.89 ± 0.037
C[C@@H]1[C@H](O)[C@@H](C)/C=C/C=C/C=C/C=C/C=C/C=C/C=C/[C@H](O[C@@H]2O[C@H](C)[C@@H](O)[C@H](N)[C@@H]2O)C[C@@H]2O[C@](O)(C[C@@H](O)C[C@@H](O)[C@H](O)CC[C@@H](O)C[C@@H](O)CC(=O)O[C@H]1C)C[C@H](O)[C@H]2C(=O)O [Amphotericin B] (concentration: 25 µM)	0.27 ± 0.024
Nc1nnc(-c2cccc(Cl)c2Cl)c(N)n1 [Lamotrigine] (concentration: 25 µM)	0.734 ± 0.16
Cc1ncc([N+](=O)[O-])n1CCO [Metronidazole] (concentration: 25 µM)	0.75 ± 0.047
CCOc1cc(CC(=O)N[C@@H](CC(C)C)c2ccccc2N2CCCCC2)ccc1C(=O)O [Repaglinide] (concentration: 25 µM)	0.728 ± 0.063
